Source: PubChem
TTR transcr act – increases transthyretin transcription; activation, % at 16.7 µM; SH-SY5Y TTR promoter Gaussia luciferase, luminescence; 100% = recombinant luciferase protein wells; 1.3% of 92,000 active;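 active = activation above the mean of all tested compounds plus 3 SD, cut at about 9.5% in these data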;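 note: cells exposed to compounds for one day before reading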
TTR inh HuH7 – decreases TTR transcription in HuH7 cells in activator counter-screen. inhibition, % at 16.7 µM. HuH7 TTR promoter-Gaussia luciferase reporter, luminescence. 4% of 1,100 active. AID 1117279. shares compounds with TTR transcr act;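 active = average inhibition above the solvent-only control wells' mean plus 3 SD, cut at about 15% in these data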;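 note: inhibitors lower well luminescence so higher value means more inhibition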
TTR up confirm – confirmation of human transthyretin transcription activators | shares compounds with TTR transcr act | SHSY5Y TTR promoter Gaussia luciferase, luminescence; 100% = purified Lucia enzyme wells, no cells | activation, % at 16.7 µM | 1,100 tested, under 10 active | AID 1117280;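 active = mean activation above a set limit taken from the earlier primary screen, cut at about 11% in these data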
A number is an active result; - = inactive. Only a selection was taken, and hits are over-represented in it overall.

SMILES	TTR transcr act	others
CC1(C)CC(=O)C(c2ccccc2)(c2ccccc2)C(=O)C1	-
CC(C)NC(=O)N(C)C[C@H]1Oc2ccc(NC(=O)Cn3cnnn3)cc2C(=O)N([C@H](C)CO)C[C@@H]1C	-
CC(NC(=O)C1CCC1)c1ccc2c(c1)OCO2 (centres undefined)	-
CCc1nc2c(OCc3ccc(OC(F)F)cc3)cccn2c1N(C)C(=O)c1cccs1	-
CN(CC(=O)N1CCCCCC1)S(=O)(=O)c1ccc(Br)s1	-
O=c1ccncn1C1OC(CO)C(O)C1O (centres undefined)	13.2	TTR inh HuH7=-;TTR up confirm=-
Cc1ccc(C#N)c(SCCN2CCCCC2)n1	-
Cc1nonc1OCCNC(=O)C12CC3CC(CC(C3)C1)C2	-
CN(CCc1ccccc1)C(=O)c1cccc(NC(=O)Cc2cccc(NC(=O)C3CCN(C(=O)c4ccccc4)CC3)c2)c1	9.9	TTR inh HuH7=-;TTR up confirm=-
CCN(CC)S(=O)(=O)c1cc(NS(=O)(=O)c2cccc(C(=O)O)c2)ccc1C	11	TTR inh HuH7=-;TTR up confirm=-
O=C(NC1CCC(O)CC1)c1cc(Cl)c2c(c1)OCCO2 (centres undefined)	-
Cc1ccc(N(CC(=O)Nc2c(C)n(C)n(-c3ccccc3)c2=O)S(C)(=O)=O)cc1C	-
Cc1ccc(C(=O)NC2CCCCN(Cc3ccccc3C)C2=O)cc1 (centres undefined)	-
COc1ccc(CNC(=S)N/N=C/c2ccncc2)cc1	-
Cc1ccc(C(=O)CCC(=O)NN2C(=O)NC3(CCCCC3)C2=O)cc1	-
COCCN(CC(=O)Nc1cccc(C)c1C)C(=O)Cc1cccs1	-
Cc1cc(C)c2c(CN3CCN(c4ccccc4F)CC3)cc(=O)oc2c1	-
COc1cc(NC(=S)N2CCN(C(=O)C3CCCO3)CC2)c(OC)cc1Cl (centres undefined)	-
O=C1CCC(=O)N1c1ccccc1	-
Cc1cc(CNC[C@H]2O[C@@H](n3cnc4c(N)ncnc43)[C@H](O)[C@@H]2O)no1	-
Cn1c(N)c(C(=O)COC(=O)COc2ccc(Cl)cc2Cl)c(=O)n(C)c1=O	-
CC1(c2nnnn2Cc2ccccc2)CCC(=O)N1CC(F)(F)F (centres undefined)	-
COc1ccc2c(c1)OCC(O)(c1ccccc1)C2=O (centres undefined)	38	TTR inh HuH7=-;TTR up confirm=-
Cc1nn(Cc2ccccc2Cl)c(C)c1C(=O)N(C)CC(=O)Nc1cccc(F)c1	-
Cc1cc(C(=O)OCC(=O)N2CCOCC2)c(C)n1-c1ccccc1	-
SMILES	TTR transcr act	others
COc1ccc(OC)c(NC(=O)C2CC2c2ccccc2)c1 (centres undefined)	-
COc1ccc(S(=O)(=O)NC2CCN(C#N)CC2)cc1	-
Cn1cnnc1SCC(=O)Nc1cc(S(=O)(=O)N2CCCCC2)ccc1Cl	-
COC(=O)c1ccc(Cn2nc(C)cc2C)cc1	-
CC(=O)c1cccc(NC(=O)N2CCC(NC(=O)c3ccco3)CC2)c1	-
CCOc1ccccc1N1CCN(C(=S)NCc2ccc(Cl)cc2)CC1	-
C[C@H]1[C@@H](NC(=O)c2ccc(C(C)(C)C)cc2)CC[C@@]23CCCN2C(=O)CCC[C@@H]13	-
CCC(C)NCCCCOc1cc(C)cc(C(C)C)c1 (centres undefined)	-
O=C(N[C@@H]1c2ccccc2CC[C@@H]1OCc1ccccc1)c1ccc(C(F)(F)F)cc1	-
O=C(COC(=O)C1=COCCO1)Nc1cccc(S(=O)(=O)N2CCOCC2)c1	14	TTR inh HuH7=-;TTR up confirm=-
O=C(NCCCNC(=O)c1cccs1)c1cccs1	-
O=S(=O)(Nc1nccs1)c1cnc(Cl)c(Br)c1	-
Cc1cc(C(=O)OCC(=O)Nc2cccc(S(=O)(=O)N(C)C)c2)c2ccccc2n1	-
Brc1ccc(-c2noc3c2-c2nc(C4CCCCC4)sc2CC3)cc1	13.8	TTR inh HuH7=-;TTR up confirm=-
CCN(CC(=O)Nc1c(F)cccc1F)C(=O)c1c(-c2ccccc2Cl)noc1C	-
C/C=C/C(=O)OCC(=O)Nc1ccc(OC)c(Cl)c1	12	TTR inh HuH7=-;TTR up confirm=-
O=C(c1ccc(=O)[nH]c1)N(c1ccccc1)C(CCc1ccccc1)c1nc2ccccc2[nH]1 (centres undefined)	-
CN(C(=O)COc1ccccc1)c1nc(-c2ccc(F)cc2)cs1	-
CC(C)c1ccc(S(=O)(=O)N2CCN(C(=O)C3CCCC3)CC2)cc1	-
CCc1ccccc1NC(=O)NNC(=O)CCc1ccc(OC)cc1	13	TTR inh HuH7=-;TTR up confirm=-
CC(C)c1ccc(CN2CCN(C(=O)CSc3nnnn3C3CC3)CC2)cc1	-
Cc1ccccc1CC1(CO)CCCN(Cc2nc(-c3cccs3)oc2C)C1 (centres undefined)	-
CCOc1ccc(Oc2nc(NCC(C)C)nc(N(C)C)n2)nn1	-
COC(=O)c1cc(-c2cccc3ccccc23)c(=O)n2c1CCC2	-
COc1ccc(CNC(=O)/C=C/c2ccco2)cc1OC	13	TTR inh HuH7=-;TTR up confirm=-
SMILES	TTR transcr act	others
c1ccc(-c2nc3ccccn3c2-c2ccccc2)cc1	-
CC(C)C[C@H](NC1(C(=O)NC2CCCCC2)CCCCC1)C(=O)NCCc1c[nH]c2ccccc12	-
CCCN(CC(=O)Nc1ccccc1C)C(=O)Cc1coc2cc(C)ccc12	-
Cc1ccc(-c2nc3c(Cl)cc(C(F)(F)F)cn3c2Cc2ccccc2)cc1	-
Cc1cc(C)n2nc(C(=O)OCC(=O)c3ccccc3)nc2n1	-
Cn1c(NC(=O)C2CC2)cc(=O)n(C)c1=O	9.9	TTR inh HuH7=-;TTR up confirm=-
Cc1cc(C)n(CCCC(=O)O)n1	-
Cc1ccc(C(=O)c2ccccc2C(=O)OCC(=O)Nc2cccc([N+](=O)[O-])c2)cc1	-
COC(=O)[C@@]12C[C@@H](CC(=O)NCCCCc3ccccc3)C(=O)N(Cc3ccc4c(c3)OCO4)C1=CCC(C)(C)C2	-
COc1ccc(CCNC(=O)Cn2nnc(-c3ccccc3F)n2)cc1OC	-
O=C(c1ccco1)N1CCN(C2CC(=O)N(c3ccc(F)c(Cl)c3)C2=O)CC1 (centres undefined)	10	TTR inh HuH7=-;TTR up confirm=-
Cc1ccc(-c2cc(C(=O)N/N=C/C=C/c3ccccc3)n[nH]2)s1	13	TTR inh HuH7=-;TTR up confirm=-
Nc1nc(NCC2CCCO2)nc(Nc2ccc(Cl)cc2)c1[N+](=O)[O-] (centres undefined)	-
CCOc1cc(CNCCN2CCOCC2)ccc1OCc1ccccc1Cl	27	TTR inh HuH7=-;TTR up confirm=-
COc1c(O)cccc1[C@@H](O)C1CCN(CCc2ccc(F)cc2)CC1	70	TTR inh HuH7=-;TTR up confirm=-
C=CCn1c(=O)c2c(nc3n2CC(C)CN3CCc2ccccc2)n(C)c1=O (centres undefined)	-
COc1ccc(CN(C(=O)/C=C/c2ccco2)C2CCS(=O)(=O)C2)cc1OC (centres undefined)	-
COc1ccc(/C=C/C(=O)NCc2ccc3c(c2)OCO3)cc1OC	-
COCCN(CC(=O)Nc1cccc(C)c1C)C(=O)c1ccc(S(=O)(=O)N2CCOCC2)cc1	9.8	TTR inh HuH7=-;TTR up confirm=-
C=CCOc1ccc(C2/C(=C(\O)c3ccc4c(c3)OCCO4)C(=O)C(=O)N2CCCN2CCOCC2)cc1 (centres undefined)	-
